This is a sample that favours compounds with a hit; in the whole collection about 5.2% have one here.
Tau fluor counter: counter-screen for tau fibril formation inhibitors; tau K18 P301L Alexa594 fluorescence, heparin fibrillization; Potency, µM (doses to about 57.7 µM), for the others: at the highest dose activity change, negative = decrease; 0.93% of 280,000 active; further: potency means the concentration at half of the fitted maximal effect; nearly all actives have a fitted effect of over 55% in size
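Human tau K18 P301L (15 uM unlabeled, 0.24 uM Alexa 594-labeled) in 100 mM sodium acetate pH 7 with 20 uM heparin, 6 hr at 37 C. ThT 30 uM added, 1 hr ambient; Alexa 594 FP and total fluorescence read at 555/632 nm.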
Tau fibril ThT: tau fibrillization inhibition (ThT binding) | P10636 | recombinant tau K18 P301L (four-repeat tau fragment), heparin-induced fibrillization, ThT fluorescence | Potency, µM (doses to about 57.4 µM), without a hit: top-dose activity, negative = inhibition, usual class: inhibitors | 2.1% of 270,000 active | AID 1460; further: potency means the concentration at half of the fitted maximal effect; nearly all actives have a fitted effect of over 55% in size
Target sequence (P10636 561-689 P618L limits assumed): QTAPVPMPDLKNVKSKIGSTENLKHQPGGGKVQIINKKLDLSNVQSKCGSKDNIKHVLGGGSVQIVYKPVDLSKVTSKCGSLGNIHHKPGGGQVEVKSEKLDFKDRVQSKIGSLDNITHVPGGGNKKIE
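K18 P301L tau (15 uM + 0.24 uM Alexa 594-tagged), heparin 20 uM, NaOAc pH 7, 6 h 37 C; ThT 30 uM, 1 h RT, ex 450/em 510 nm.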
Tau fibril FP: inhibitors of human tau fibril formation. K18 P301L tau heparin fibrillization, Alexa594 FP, 6 h. AID 1468. Potency, µM (top dose mostly 57.7 µM), for inactives: at the highest dose activity, negative = inhibition, actives largely listed as inhibitors. P10636. 0.39% of 280,000 active; further: potency means the concentration at half of the fitted maximal effect; nearly all actives have a fitted effect of over 55% in size
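K18 P301L tau (15 uM unlabeled/0.24 uM Alexa 594-labeled, final) + compound + heparin 20 uM final; 100 mM NaOAc pH 7; 6 hr 37 C; ThT 30 uM final added, 1 hr RT; FP ex 555/em 632 nm.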
FBPA coupling cs: inhibits coupling enzyme system, counter-screen for aldolase hits; coupling enzyme system counterscreen, AmpLite Red fluorescence; activity change, negative = inhibition, % at 58.2 µM, hits read low; 0.67% of 290,000 active; AID 2472; in the data active means activity change below about -30%
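Final compound at 57.5 uM, incubated 10 min at RT with coupling enzyme reagent (glyceraldehyde-3-phosphate), then 20 min with substrate and AmpLite Red detection. Fluorescence read at 525/598 nm; tests interference with the coupling assay, not aldolase inhibition.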
Sfp inh: Sfp phosphopantetheinyl transferase inhibition | Q9F4F7 | Biochemical Sfp PPTase activity, qHTS | Potency, µM, for inactives: largest response in the series, negative = inhibition, hits mostly inhibitors | 3.5% of 310,000 active | AID 1490;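 further: the enzyme is Sfp with the accession as filed and its product quenches rhodamine fluorescence; potency means the concentration at half of the fitted maximal effect; 0% = enzyme reaction without inhibitor and -100% = no enzyme wells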
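Fluorescence-quenching assay: 15 nM Sfp-PPTase preincubated 15 min at room temperature with compound, then 5 uM rhodamine-CoA and 12.5 uM BHQ-2-labelled YbbR peptide added. Fluorescence (ex 525/em 598 nm) read at start and after 30 min; difference gives rate.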
Active calls of the source: *; ? = inconclusive; / = no result shown; [ ] = remark or other dose. Unless noted, the call rests on the fitted dose curve; in most records, active means well fitted curve in the direction sought with a large enough effect; inconclusive means small, poorly fitted or top-dose-only effect, or another doubt; inactive means no such curve, though single readings can be large; an effect the other way counts as inactive or inconclusive. Unless noted, on the % scale 0 is the no-effect control and ±100 the full control effect.

SMILES	Tau fluor counter	Tau fibril ThT	Tau fibril FP	FBPA coupling cs	Sfp inh
Cc1cc(O)c(C)c2sc(N)nc12	/	/	/	-0.6	-15.1%
CN1CCc2cc3c(c4c2[C@H]1[C@H](O)c1ccccc1-4)OCO3	-17.1%	?	-1.8%	-32.3*	-5.1%
COc1ccc(NC(=O)Cn2ccn(-c3ccc(F)c(F)c3)c(=O)c2=O)cc1Cl	?	?	-7.3%	/	/
CCNC(=S)N1CCNC(=O)C1CC(=O)OC (stereo unspecified)	-6.9%	-3.9%	1.8%	-2.7	79.4µM*
CSc1ccc(CCNC(=O)c2cc3c(-c4ccccc4F)nn(C)c3s2)cc1	?	-10.2%	?	/	/
Cc1cccc(CNc2ncncc2-c2ccccc2C(F)(F)F)c1	-15.2%	-6.0%	-7.3%	-0.9	-28.5%
O=S(=O)(c1cccc(F)c1)N1CCC(c2nc3ccccc3s2)CC1	-3.2%	-5.6%	-13.2%	/	/
Nc1ccc(-c2nc3ccc([N+](=O)[O-])cc3[nH]2)cc1	?	12.6µM*	13.7%	0.1	1.2%
O=C(CSc1nc2cc(S(=O)(=O)N3CCOCC3)ccc2o1)NC1CCCc2ccccc21 (stereo unspecified)	12.1%	-2.8%	-7.7%	-0.5	10µM*
CCCOc1ccc(C(=O)Nc2ccc(N3CCN(C(=O)c4ccco4)CC3)cc2)cc1	/	/	/	/	7.9%
NC(=S)N/N=C/c1ccc(-c2cc(Cl)ccc2Cl)o1	?	?	0.3%	-3.5	-24.2%
COc1ccc(Cn2c(C(=O)O)c(CNCCc3ccccc3Cl)c3ccc(C)cc32)cc1	-28.3%	-16.3%	-0.3%	/	/
O=C(O)CO	/	/	/	2.3	-1.1%
COc1ccccc1NC(=O)c1cc2ccc(O)cc2o/c1=N\O	?	7.08µM*	4.7%	-3.7	-10.3%
Cc1cc(=O)cc2oc3cc(N)c(-c4c(C)cc(O)cc4O)c(C)c3nc1-2	?	14.1µM*	22.4µM*	-30.4*	50.1µM*
CC(=O)OCCCNc1cc(SCc2ccco2)c2nonc2c1[N+](=O)[O-]	7.08µM*[quencher]	7.94µM*	?	-2.6	25.1µM*
CCCCn1c(CNC(=O)C23CC4CC(CC(C4)C2)C3)nnc1SCC(=O)Nc1ccc(F)cc1	?	-2.3%	-4.8%	/	/
CCOc1ccc(OCc2cccc(C(=O)Nc3ccc(CN4CCCCC4)cc3)c2)cc1	-29.8%	-14.3%	5.3%	-0.8	12.6µM*
COc1ccccc1NC(=O)Nc1ccc(Cl)c(S(=O)(=O)Nc2ccccc2OC)c1	3.16µM*[quencher]	-6.2%	28.2µM*	-2.3	10.3%
Cc1nn2c3c(cnc2c1-c1ccccc1)C(=O)CC(c1ccccc1)C3 (stereo unspecified)	-10.3%	-10.5%	2.1%	1.9	5.8%
O=C1c2cccc([N+](=O)[O-])c2C(=O)N1CCO	-4.8%	-5.2%	-3.4%	1.6	7.2%
COc1ccc(N2C(=O)/C(=C\c3ccco3)N=C2SCC(=O)N(C(C)C)C(C)C)cc1Cl	-23.3%	?	0.3%	-6.4	56.2µM*
CC(=O)Nc1ccccc1-c1nc2ccccc2n(Cc2cccc(Br)c2)c1=O	-10.0%	-6.7%	-4.5%	/	/
CCOC(=O)c1cccc(NC(=O)CCc2c(C)nn(-c3ccc(N4CCOCC4)nn3)c2C)c1	5.3%	?	-0.5%	/	/
CN(C)c1ccc(/C=C/c2ccc3ccccc3[n+]2C)cc1	0.501µM*[fluorescent]	0.562µM*	11.3%	-5.1	-22.3%
SMILES	Tau fluor counter	Tau fibril ThT	Tau fibril FP	FBPA coupling cs	Sfp inh
Cc1ccccc1-c1cncnc1NCCN1CCOCC1	-0.6%	-5.7%	-11.3%	1.9	-28.3%
CCc1ccc(CNC(=O)CCn2c(=O)c3cccn3c3ccc(F)cc32)cc1	-22.6%	-5.8%	-2.3%	/	/
COc1ccc(C(=O)CSC#N)cc1OC	-9.1%	15.8µM*	?	1.2	-1.0%
COC(=O)C1CSc2[nH]c(=O)sc2C1c1ccc(O)c(OC)c1 (stereo unspecified)	2.5%	1.7%	5.1%	-20.3	56.2µM*
O=[N+]([O-])c1ccc(C(=S)N2CCCC2)cc1	1.0%	-9.4%	-1.5%	3.9	50.1µM*
N#Cc1cccc(NC(=O)N2CC[C@@]3(CCCN(C(=O)c4cnccn4)C3)C2)c1	/	/	/	0.2	17.4%
COc1cc(-c2nnc(SCC(=O)c3cc(C)n(CC4CCCO4)c3C)o2)cc(OC)c1OC (stereo unspecified)	-10.9%	?	7.9%	-11.4	89.1µM*
CCOc1ccc2c(c1)C(=O)c1cc(OCC(=O)O)ccc1-2	-27.0%	11.2µM*	-5.6%	-12.1	0.7%
O=C1C(O)=C(O)C(=O)C(O)=C1O	-21.7%	12.6µM*	?	-14.6	28.2µM*
Cc1ccc(CN(CC2CCCO2)C(=O)CN2C(=O)C(C(C)C)Oc3ccccc32)o1 (stereo unspecified)	-3.8%	-15.5%	8.7%	3.6	44.7µM*
Cc1ccccc1NC(=O)/C(C#N)=C/c1ccc(-c2ccc(Cl)c(C(=O)O)c2)o1	/	/	/	2.2	9.9%
COc1ccccc1N=c1oc2cc(O)ccc2cc1C(N)=O	-25.2%	?	5.2%	4.0	6.9%
COc1cccc(NC(=O)/C=C/c2ccco2)c1	-14.9%	?	-11.2%	-7.3	35.5µM*
CCOc1ccc(C(=O)NCCn2cc(SCC(=O)Nc3ccccc3)c3ccccc32)cc1	?	?	-12.8%	/	/
Nc1nonc1C(=O)NCCNCc1cccc(Cl)c1Cl	2.2%	3.6%	0.8%	/	/
Oc1ccc(/C=N/Nc2cccc3cccnc23)c(O)c1	7.94µM*[quencher]	6.31µM*	8.7%	-2.8	?
OCCN(Cc1ccccc1)Cc1ccccc1F	3.6%	1.1%	0.6%	-5.4	39.8µM*
COc1ccc(N=C2S/C(=C\c3ccc(OC(C)C(=O)O)c(OC)c3)C(=O)N2CCc2c[nH]c3ccccc23)cc1 (stereo unspecified)	?	28.2µM*	-2.1%	-1.9	?
C[C@@H]1C(SC2Cn3cnc[n+]3C2)=C(C(=O)[O-])N2C(=O)[C@H]([C@@H](C)O)[C@@H]12 (stereo partly specified)	/	/	/	/	23.7%
CCOC(=O)c1cnc(-n2nc(C)cc2C)[nH]c1=O	-4.0%	-8.4%	-1.8%	1.4	50.1µM*
Cn1c2c(c(=O)n(C)c1=O)C(c1ccccc1F)C(C#N)=C(N)O2 (stereo unspecified)	-18.6%	20µM*	?	0.6	-22.3%
COc1ccc(CCNC(=O)C2CC(c3cccc([N+](=O)[O-])c3)=NO2)cc1 (stereo unspecified)	-13.7%	-12.1%	-5.7%	0.4	7.8%

Compound activity deposited in PubChem BioAssay by National Center for Advancing Translational Sciences (NCATS).
